# Reference: ChEMBL document CHEMBL3988442, “University of Dundee, Small-Polar-MMV Screening Library” (2021)
# The campaign covered roughly 48,000 compounds. About 13,000 (27%) showed an effect of 50% or more. This is one part of the list.
# Test system: Wolbachia pipientis
# Experiment: Anti-Wolbachia Cell-Based Screen
# Type: functional
# Parameters: scale not given: in the data most compounds retested in dose-response had high values
# Details: 5 µM
row,Structure (SMILES),Percent Effect
1,O=C(O)C(F)(F)F.O=C(c1ccc(O)cc1)N1C[C@@H]2CCN(c3cccnc3)C[C@@H]2C1,9.269%
2,CN(C)Cc1ccc(C2CCCCN2C(=O)c2cccnn2)cc1 (stereo not drawn),-5.621%
3,COc1ncc(C2(O)CCN(Cc3cccs3)CC2)c(OC)n1.Cl,-7.48%
4,Cc1nc2c(c(NC(C)C)n1)CCN(C(=O)CCO)CC2,103%
5,CCn1nnc2c1C(COCCN(C)C)CN(S(C)(=O)=O)C2.O=C(O)C(F)(F)F (stereo not drawn),-1.029%
6,CC(C)c1ncc(-c2cc(C3CCC3)nc(N)c2C#N)cn1,96.4%
7,CCCn1ccnc1-c1nccn1CCN(C)C,-8.104%
8,NCC1Cc2cccc(-c3nccc(N4CCC(O)CC4)n3)c2O1 (stereo not drawn),-9.933%
9,N#Cc1ccc(S(=O)(=O)Nc2ccc(N3CCOCC3)cn2)cc1,1.293%
10,Cc1ccc(S(=O)(=O)N2CCCC(c3n[nH]cc3C(=O)N(C)C)C2)cc1 (stereo not drawn),125.7%
11,O=C(c1cccnc1O)N1CCOC(Cc2cccc(C(F)(F)F)c2)C1 (stereo not drawn),16.06%
12,c1cc(CNCC2CNc3ccnn3C2)cc(OC2CCCC2)n1 (stereo not drawn),105.3%
13,CSCC(C)N(C)C(=O)c1nn(-c2ccc(F)cc2C)cc1O (stereo not drawn),188.7%
14,CN(C)[C@@H]1CN(Cc2cccnc2)C[C@H]1c1cn(C)c2ccccc12.Cl,79.34%
15,CC(=O)N1CCN(C(=O)C(C)n2cncn2)CC1 (stereo not drawn),5.614%
16,CCn1c(C2CCCN(Cc3ccc4ccccc4n3)C2)nn(C)c1=O (stereo not drawn),31.19%
17,CCn1c(C2CCCN(C(=O)C(C)(C)OC)C2)nn(CCN(C)C)c1=O (stereo not drawn),-8.02%
18,O=C(CN1CCOC(c2ccccc2C(F)(F)F)C1)NC1CC1 (stereo not drawn),8.433%
19,CCc1ncc(C(=O)N2CCN(c3nc(C)cc(OC)n3)CC2)s1,-13.57%
20,O=C(NC1CCCC1)c1nc2c(o1)CN(C(=O)CO)C2,-3.342%
21,CCNC(=O)[C@@H]1C[C@@H](N)CN1Cc1ccc2cccc(Cl)c2n1,-2.31%
22,CNS(=O)(=O)c1ccccc1N1CCN(C(=O)C(C)C)CC1,-15.34%
23,CC(=O)NCC[C@H]1CC(C)(C)Oc2ccccc21,133.5%
24,CC(C)C(C)N(C)Cc1nnc(-c2ccc(Br)s2)o1 (stereo not drawn),27.84%
25,CC(=O)c1c(C)cc(C)c(CS(=O)(=O)c2nccn2C)c1C,-11.41%
26,CNS(=O)(=O)CC1CCCN1c1ccc(Br)cn1 (stereo not drawn),-12.02%

row,Structure (SMILES),Percent Effect
1,CN(C)CCN1CCc2ncc(CN(C)Cc3ccco3)n2CC1,24.09%
2,C/C=C(\C)CN1C[C@@H](NC(=O)c2ccc(O)c(Cl)c2)C[C@H]1C(=O)NCC,-9.176%
3,COc1cc2cc3c(nc2cc1OC)OCCN(CC1CC1)C3,154.4%
4,CC(C)(C)c1noc(CN2CCN(C(=O)c3ccco3)CC2)n1,-32.87%
5,CC(C)C1CN(c2cnccn2)CCC(=O)N1Cc1ccc(F)cc1 (stereo not drawn),-0.3567%
6,Cc1nc(C(=O)N(Cc2c(C)nn(C)c2C)C(C)C)cs1,0.2586%
7,COCCN(Cc1ccccn1)C(=O)CC1OCCc2ccsc21 (stereo not drawn),1.398%
8,c1csc(N2CCN(c3ncnc4sccc34)CC2)n1,140.7%
9,Cc1nc(C(=O)N2C[C@@H]3COC[C@]3(COCc3cccnc3)C2)cs1,-15.42%
10,CCN(CC1CCCO1)C(=O)Nc1ccc(OC)c(C)c1 (stereo not drawn),118.7%
11,CN(C)C(=O)C1CN(Cc2ccsc2)Cc2ccnn2C1.O=C(O)C(F)(F)F (stereo not drawn),-5.507%
12,CNC(=O)NC(=O)C(NCc1cccs1)c1ccccc1 (stereo not drawn),-60.87%
13,Cc1cc(C)c2nc(CN3CCC(N4CCOCC4)CC3)cc(O)c2c1,-11.95%
14,Cl.O=C(NCCn1nc(C2CCNC2)c2cccnc21)C1CCC1 (stereo not drawn),119.3%
15,Cc1cn[nH]c1C1CCCCN1C(=O)CCc1ccc(F)cc1 (stereo not drawn),129.4%
16,Cc1nnc([C@@]23CCO[C@@H]2CCN(Cc2scnc2C)C3)o1,102.2%
17,Cc1ccc(C)c2c(C)c(C(=O)NCCC(=O)N3CCOCC3)oc12,9.055%
18,CN(CC(F)(F)F)C(=O)CNC(=O)Cc1ccc(O)cc1Cl,-9.929%
19,CC1(C(=O)NCc2ccsc2)CCOCC1,107.3%
20,Cc1n[nH]c(C2CN(CC(=O)NCCc3ccsc3)CCO2)n1 (stereo not drawn),-13.37%
21,O=S1(=O)COCCN1CCCOc1ccc(F)cc1,1.2%
22,O=C(c1ccncc1)N1C[C@@H]2CC[C@H](C1)N(C(=O)C1CCCC1)C2,23.43%
23,Cc1cc(C)n(CC2CCCCN2Cc2cscn2)n1 (stereo not drawn),2.934%
24,CCS(=O)(=O)NCC(=O)N1CC2(CCCC2)c2c(F)cccc21,-9.992%
25,CC(=O)c1cn(CC(=O)NC(C(=O)O)C(C)C)c2ccccc12 (stereo not drawn),-3.053%
26,NC1(CNC(=O)c2cc3ccccc3[nH]2)CCCC1,106.9%

row,Structure (SMILES),Percent Effect
1,Cn1ncc2c(N[C@H]3CC[C@@H](N)CC3)nc(C(C)(C)C)nc21,-50.36%
2,O=C(NC(CN1CCCC1)c1ccccc1)c1c(O)cc(F)cc1F (stereo not drawn),-3.42%
3,CCc1cc(C(=O)N2CCc3c(ncn3CCc3ccccc3)C2)[nH]n1,0.9556%
4,COC(=O)C(NC(=O)C1CCC1)c1cc(F)ccc1F (stereo not drawn),101.8%
5,O=C(NCC(F)(F)F)C1CN(C(=O)c2cnccn2)C1,-11.97%
6,Cc1ccc(-c2csc(N)c2C#N)cc1,-4.785%
7,Cn1ccnc1C(NCc1csc(Br)c1)c1ccccc1 (stereo not drawn),-0.294%
8,CC(C)c1nn2c(-c3cnn(C)c3)nnc2s1,112.2%
9,Cc1cnn(C2CCCN(C(=O)c3c(C)oc4nc[nH]c(=O)c34)C2)c1 (stereo not drawn),-0.5439%
10,O=C(C1CCCN(C2CCOCC2)C1)N1CCc2ncccc2C1 (stereo not drawn),101.2%
11,COc1cc(C(=O)NC(C)(C)CN2CCN(C)CC2)c2ccccc2n1,96.51%
12,OC1(CNc2ccc(-c3nc(C4CC4)no3)cn2)CCCCC1,10.35%
13,Cc1nnc(CN(C)CC2(O)CCCN(CCC3CCCCC3)C2=O)o1 (stereo not drawn),-32.48%
14,NCc1cccc(-c2cccnc2C(=O)NCCN2CCOCC2)c1,178.8%
15,O=C(CCc1nc(Cl)n[nH]1)N1C[C@@H](CN2CCCCC2)[C@@H](CO)C1,12.3%
16,CC(=O)Nc1nc(CN2CCCC2Cn2cccn2)cs1 (stereo not drawn),-22.51%
17,O=C(c1ccccn1)N1CCc2c(nc(-c3ccncc3)[nH]c2=O)C1,-0.04653%
18,COCC(C)NC(=O)Nc1cc(-c2ccccc2C)nn1CCO (stereo not drawn),-26.76%
19,CN(C)c1cc(NCc2cnc3n2CCN(CC2CC2)CC3)ncn1.O=C(O)C(F)(F)F,3.56%
20,CCC(C)NC(=O)c1cc(S(=O)(=O)N(C)C)c(C)s1 (stereo not drawn),107%
21,O=C(O)c1cccc(CN2CCCC(Cc3ccn[nH]3)C2)c1 (stereo not drawn),127.8%
22,CCCOC(C)C(=O)NCc1cc2n(n1)CCCN(C1CCCCC1)C2 (stereo not drawn),111%
23,NC(=O)C1(c2cnccn2)CCCN1Cc1ccccn1 (stereo not drawn),123%
24,CC(C)c1cc(CNC(=O)Nc2cc(F)cc(N3CCCC3)c2)on1,-22.89%
25,Cc1c[nH]nc1C1CCN(C(=O)C2CCCC2)C1 (stereo not drawn),108.3%
26,CSc1ccc(NC(=O)Nc2ccc3c(c2)N(S(C)(=O)=O)CC3)cc1,-6.619%

row,Structure (SMILES),Percent Effect
1,CN1CCc2nnc(C3CCCN3S(=O)(=O)c3ccc(F)cc3)n2CC1 (stereo not drawn),101.3%
2,CN1CC(Oc2ccccc2)=NC(SCC(=O)Nc2ccccc2Cl)=N1,15.6%
3,CN(Cc1ccc(-n2cncn2)cc1)Cc1ncc[nH]1,-14.86%
4,O=C(Cc1ccccc1)N1CC[C@@H]2CNS(=O)(=O)[C@@H]2CC1,-4.028%
5,Cc1cnn(-c2cccc(N3CCN(c4cc(C)nc(C)n4)CC3)n2)c1,4.719%
6,CC(C)(C)OC(=O)N1CCC(C(=O)NC2CCS(=O)(=O)C2)CC1 (stereo not drawn),6.733%
7,Cc1cn2c(n1)CCC(NC(=O)CCC(F)(F)F)C2 (stereo not drawn),10.47%
8,CCN(CC)C(=O)N1CCN(C2=NCC(C)S2)CC1 (stereo not drawn),-3.513%
9,O=C1N[C@@H]2CCN(C(=O)N3CCOCC3)[C@@H]2C(=O)N1Cc1ccccc1,7.346%
10,O=C(N[C@@H]1CCCNC1)C1(Oc2ccc(Cl)cc2)CCNCC1,-9.041%
11,Cc1nn2c(NCC(=O)NC3CC3)cc(-c3ccccc3)nc2c1C,7.066%
12,CCn1cnnc1C1CCN(C(=O)CC(C)n2cccc2)CC1 (stereo not drawn),-3.98%
13,CCc1nn(C)c(CC)c1CNC(=O)Nc1cccc2c1CCN2C,-5.732%
14,COc1ccc(OCC(=O)n2nc(C)c(C)c2C)cc1,7.668%
15,O=C(NCc1nc[nH]n1)c1cc(COc2cccc(F)c2)[nH]n1,-19.41%
16,CC(C)CN1CCCC1c1ccc(C(=O)Nc2cccnc2)s1 (stereo not drawn),20.92%
17,CC(C)N1CCCC(C(=O)NCCCc2cnn(C)c2)C1 (stereo not drawn),-2.763%
18,COc1ccc(OC)c(CN(C)c2ncc(S(N)(=O)=O)s2)c1,-0.04358%
19,CCc1cnc(NCC(C)Oc2cccnc2)nc1 (stereo not drawn),7.623%
20,COCCNC(=O)[C@@H]1C[C@@H]2CCN(c3ncccn3)C[C@H]2O1.O=C(O)C(F)(F)F,90.69%
21,O=C([C@H]1C[C@H]2[C@H](CCN2Cc2cccs2)O1)N1CCOCC1,91.43%
22,CC(NC1(CNC(=O)C(C)(C)C#N)CCOCC1)c1ccccc1 (stereo not drawn),-5.654%
23,CC1CCCN(Cc2csc(-c3ncccn3)n2)CC1 (stereo not drawn),3.521%
24,CCn1c(N)nc2cc(C(=O)NCCc3ccccc3C)cnc21,-8.06%
25,Fc1cccc(-c2nc(CN3CCCCC3Cn3cncn3)co2)c1 (stereo not drawn),-6.024%
